# The list is not random: actives were taken first. Their share in the collection is about 2.4%.
# D2 antag: antagonists of human D2 dopamine receptor | HEK293 TREx D2 cells, calcium flux, dopamine EC80 | inhibition, % at 10 µM | 340,000 compounds, 2% hits | AID 485344; in the data active means inhibition above about 30%; inactive means below that, where a call was filed; further: 0% is about no effect
# Target sequence (P14416 whole entry, looked up): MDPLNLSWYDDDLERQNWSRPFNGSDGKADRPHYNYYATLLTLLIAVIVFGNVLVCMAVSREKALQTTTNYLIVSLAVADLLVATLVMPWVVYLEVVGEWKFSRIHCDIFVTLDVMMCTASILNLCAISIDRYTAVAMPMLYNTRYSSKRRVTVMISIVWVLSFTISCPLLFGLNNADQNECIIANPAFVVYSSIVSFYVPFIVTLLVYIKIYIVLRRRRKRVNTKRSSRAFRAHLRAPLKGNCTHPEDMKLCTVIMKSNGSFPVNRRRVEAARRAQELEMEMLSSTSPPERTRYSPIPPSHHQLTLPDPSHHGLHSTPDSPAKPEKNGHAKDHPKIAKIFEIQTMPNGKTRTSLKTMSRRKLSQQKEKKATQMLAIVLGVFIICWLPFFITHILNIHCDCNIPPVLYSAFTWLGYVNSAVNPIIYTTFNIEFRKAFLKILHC
#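 Calcium mobilization kinetics were recorded at 1 s intervals in tetracycline-induced HEK293 T-REx D2 cells, first for 180 s after compound addition and then 180 s after EC80 dopamine.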
# D2 PAM-1: positively modulates the human D2 dopamine receptor allosterically; P14416; HEK293 T-REx D2, calcium flux, EC20 dopamine potentiation; potentiation, % at 10 µM; 340,000 compounds, 0.34% hits; AID 485347;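 active means potentiation over 3 SD above the plate norm, cut at about 30% in these data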; further: 0% is about no effect
#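 Primary screen. Calcium kinetics in induced HEK293 T-REx D2 cells: compound pre-addition 180 s, EC20 dopamine, 180 s more.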
# D2 ag-1: D2 dopamine receptor (human) agonism | P14416 | HEK293 T-REx D2 cells, calcium flux agonist mode | activation, % at 2 µM | 340,000 compounds, 0.53% hits | AID 485358;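 active means activation over 3 SD above normal in the single-dose calcium agonist read, cut at about 30% in these data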; further: 0% is about no effect
#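 HEK293 Trex D2 cells, tetracycline-induced, o/n 30 C 5% CO2; no-wash Ca dye, RT 30–90 min; 10-cycle baseline, 23 nl cpd added, kinetic Ca read 180 s; agonist hits = positive Ca response.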
# D2 ag-2: agonists of human D2 dopamine receptor (beta-arrestin) | P14416 | DiscoveRx PathHunter D2 beta-arrestin, luminescence, 90 min; 100% = 57 uM dopamine signal | 360,000 compounds, 0.084% hits | AID 624465 | activation, % (test concentration not listed); in the data active means activation above about 40%; inconclusive means between about 15% and that limit
#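 Agonist mode: compounds alone added to overnight-plated D2 PathHunter cells for 90 min at 37 C, with 57 uM final dopamine (EC100) defining full response. Beta-arrestin recruitment detected by chemiluminescent reagent, read after 1 h at ambient temperature.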
# D2 PAM-2: positive allosteric modulators of human D2 dopamine receptor; DiscoveRx D2 beta-arrestin cells, luminescence, 90 min; 100% = 57 uM dopamine signal; 360,000 compounds, 0.23% hits; potentiation, % (test concentration not listed); AID 624464; in the data active means potentiation above about 50%; inconclusive means mostly about 30% to 49%
#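 D2 cells co-treated with compound plus 50 nM dopamine (EC20) for 90 min at 37 deg C to detect potentiation. Beta-arrestin recruitment was read as enzyme-fragment luminescence after 1 h at ambient temperature. Full response was set by 57 uM dopamine.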
# D3 arrestin ag: D3 receptor agonism confirmed, beta-arrestin readout; shares compounds with D2 ag-1; DiscoveRx D3 beta-arrestin cells, luminescence, 90 min; Potency, µM (doses to about 76.9 µM), for the others: at the highest dose activation, most hits filed as activators; 2,300 compounds, 4% hits; AID 720506;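 further: potency means the concentration at half of the fitted maximal effect; 100% = dopamine control response; nearly all actives have a fitted effect of over 70% in size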
# D2 ag-3: D2 receptor agonism, beta-arrestin counterscreen; shares compounds with D2 ag-1; DiscoveRx PathHunter D2 beta-arrestin, luminescence, 90 min; response scale: percent relative to full dopamine signal; Potency, µM (top dose mostly 76.9 µM), without a hit: top-dose activation, most hits filed as activators; 2,300 compounds, 5.9% hits; further: potency means the concentration at half of the fitted maximal effect; % of control where 0% means no effect; nearly all actives have a fitted effect of over 70% in size
# Numbers without * were called inactive; ? = inconclusive; . = not tested or not shown. Unless noted, the call rests on the fitted dose curve; in most records, active means well fitted activation curve with a large enough effect; inconclusive means small, poorly fitted or top-dose-only effect; inactive means flat fitted curve, though single readings scatter.
SMILES,D2 antag,D2 PAM-1,D2 ag-1,D2 ag-2,D2 PAM-2,D3 arrestin ag,D2 ag-3
CCOc1ccc(NC(=O)CN(C)C(=O)C2CSC3(C)CCC(=O)N23)cc1OCC (configuration not stated),9,-3,0,1,0,-2%,-1%
COc1ccc(C(=O)CCN2CCN(c3ccccc3F)CC2)cc1,82*,-25,28,2,-35,4%,0%
COc1ccc(-n2nc([N+](=O)[O-])c(=NCc3ccco3)n2O)cc1,17,7,0,?,?,.,.
COc1cc(OC)cc(C(=O)NNC(=O)c2ccc(S(=O)(=O)N3CC(C)OC(C)C3)cc2)c1 (configuration not stated),12,-12,0,-2,-4,.,.
COc1cccc(S(=O)(=O)NC2CCN(C#N)C2)c1 (configuration not stated),1,5,0,.,.,-6%,-2%
O=C(N[C@H]1CCC(=O)N(CCSc2ccc(Br)cc2)CC1)OCc1ccccc1,-1,-16,0,0,2,3%,13%
Brc1ccc(CN2CCN(c3ccccc3)CC2)o1,50*,-19,72*,9,-13,7%,23%
COc1cc(C(=O)O/N=C2/C=C(C)C(=O)C=C2C)cc(OC)c1OC,2,1,1,?,2,.,.
O=C(COc1ccc2ccccc2c1)NCCNC(=O)COc1ccc2ccccc2c1,3,3,1,0,-15,.,.
NNC(=O)CCn1nnc2ccccc21,.,-4,.,4,-25,-7%,-3%
C/C(Cc1ccccc1)=N\NC(=O)CNC(=O)Cc1ccc(Cl)cc1,-8,5,0,-1,-4,.,.
Cn1c(CNC(=O)CSc2nc(-c3cccc(Cl)c3)nc3cc(=O)[nH]n23)nc2ccccc21,.,3,0,.,.,.,.
CCN1C=CC2=C(C#N)C(N)C(C#N)(C#N)C(c3ccccc3C(F)(F)F)C2C1 (configuration not stated),14,14,3,-8,-13,-1%,-3%
COc1ccc(-c2cc(=O)oc3c(C)c(OC(=O)c4cccs4)ccc23)cc1,7,-2,0,5,-1,.,.
CC(=NCCc1ccccc1)C1=C(O)CCC1=O,23,-15,42*,3,-2,-7%,-3%
CC(=O)c1cccc(S(=O)(=O)N2CCN(CCOc3ccccc3)CC2)c1,1,-22,49*,3,-12,?,15%
Clc1ncc(CN2CCN(c3ccccc3)CC2)s1,84*,-26,75*,48*,9,?,5µM*
Cc1cc(NS(=O)(=O)c2ccc(NC(=O)Cc3ccc([N+](=O)[O-])cc3)cc2)no1,5,10,0,-3,-2,.,.
COc1ccc(OCCCC(=O)Nc2cccnc2)cc1,.,.,.,-3,4,.,.
O=C1C2CC=CCC2C(=O)N1c1ccc(N2CCN(c3ccccn3)CC2)c([N+](=O)[O-])c1 (configuration not stated),18,-22,26,2,7,?,9%
CSc1ccccc1NC(=O)C1C2CCC(C2)C1C(=O)O (configuration not stated),-3,-3,27,-4,-5,-11%,-4%
N/C(=N/OC(=O)c1cccc([N+](=O)[O-])c1)c1cccc([N+](=O)[O-])c1,-12,4,0,?,?,.,.
